The panel holds about 79,000 compounds, 15% with a hit somewhere; the sample as a whole holds those more often. Unmarked numbers belong to inactive results. Activity calls are given as the source filed them. No stated cut-off is given here; in the data, active means growth inhibition above about 70%; inactive means the rest.
Assays:
[1] = NCI Yeast Anticancer Drug Screen. Data for the rad50 strain (AID 155);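 further: 0% = growth of vehicle-only cultures of the same strain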; conditions: S. cerevisiae rad50 strain growth inhibition; at 50.0 µM; stronger effect = higher value
In short: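 Relative growth inhibition (compound vs vehicle) was measured in yeast with a defined repair-gene alteration.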

[2] = NCI Yeast Anticancer Drug Screen. Data for the mec2-1 strain (AID 157); conditions: S. cerevisiae mec2-1 strain, at 50.0 µM, stronger effect = higher value
In short: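 Yeast mec2-1 mutant treated with compound. Readout: growth inhibition vs vehicle controls.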

[3] = NCI Yeast Anticancer Drug Screen. Data for the sgs1 mgt1 strain (AID 161);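 further: 0% = growth of cultures given vehicle only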; conditions: S. cerevisiae sgs1 mgt1 strain, at 50.0 µM, stronger effect = higher value
In short: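 Genetically altered yeast, compound exposure, growth inhibition relative to vehicle.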

[4] = NCI Yeast Anticancer Drug Screen. Data for the cln2 rad14 strain (AID 165);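 further: 0% = growth equal to vehicle treated cultures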; conditions: S. cerevisiae cln2 rad14 strain, at 50.0 µM, stronger effect = higher value
In short: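 cln2 rad14 yeast strain; compound exposure; growth inhibition read vs vehicle controls.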

[5] = NCI Yeast Anticancer Drug Screen. Data for the bub3 strain (AID 167); conditions: S. cerevisiae bub3 mutant strain, at 50.0 µM, stronger effect = higher value
In short: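 Screening used yeast with an engineered genetic alteration affecting cell cycle control. Compound-exposed cultures were compared with vehicle cultures, and reduced growth was taken as inhibition.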

[6] = NCI Yeast Anticancer Drug Screen. Data for the mlh1 rad18 strain (AID 175); conditions: S. cerevisiae mlh1 rad18 strain growth inhibition; at 50.0 µM; stronger effect = higher value
In short: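 Yeast w/ defined DNA-repair lesions; compound exposure; growth vs vehicle controls → % inhibition.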

| SMILES | growth inhibition [1] | growth inhibition [2] | growth inhibition [3] | growth inhibition [4] | growth inhibition [5] | growth inhibition [6] |
| --- | --- | --- | --- | --- | --- | --- |
| C/C(=N\N=C(/C)c1cccc([N+](=O)[O-])c1)c1cccc([N+](=O)[O-])c1 | -5.75% | -21% | 17.5% | -10.3% | 16.4% | -7.7% |
| CCC12OC(COc3ccccc3)CN1CCN2c1ccccc1 (centres undefined) | -12.2% | -6.15% | -10.7% | 3.15% | -15.1% | -11.5% |
| Cc1ccc(S(=O)(=O)NC(=O)NCCSSCCNC(=O)NS(=O)(=O)c2ccc(C)cc2)cc1 | 10.6% | -7.35% | 12.6% | -1% | 18.6% | 7.95% |
| CC(=O)N(CCCCCCN(C(C)=O)C(C)=O)C(C)=O | -14.8% | -9.25% | -0.5% | -0.55% | -9.85% | -6.15% |
| CC(=O)c1cccs1 | -9.65% | -0.05% | 15.1% | -20.1% | -3.35% | 6.7% |
| COc1ccc(-c2csc(NC(=O)Nc3nc(-c4ccc(OC)cc4)cs3)n2)cc1 | 4.25% | -0.95% | 0.7% | -8.35% | 7.7% | 1.4% |
| Cc1ccc(C2CCCCC2)cc1Br | 5.7% | 4.25% | 4.4% | 3.15% | 9.45% | 28.3% |
| CC(C)c1ccccc1NC(=O)N1CCC(C(C)C)CC1 | -20.8% | -42.6% | -29.8% | -22.6% | -7% | -12.7% |
| CCC(=O)Oc1ccc2ccccc2c1 | 49.4% | 32.8% | 28.5% | 14.8% | 17.4% | 29.8% |
| CC(=O)[C@@]1(O)CC[C@H]2[C@@H]3CC[C@@H]4CC(=O)CC[C@]4(C)[C@H]3[C@@H](O)C[C@@]21C | -19.9% | -1.9% | -3% | -51.6% | 11.1% | -13.5% |
| CC1(C)CC(=O)C=C(N)C1 | 7.35% | -16.5% | 1.05% | 14.2% | -4.7% | 5.45% |
| CCN(CC)CCCC(C)NC(=S)N/N=C(\C)c1ccccn1 (centres undefined) | 60.6% | 47.6% | 41% | 11.2% | 29.1% | 42.7% |
| C=C1CC2(OC1=O)C(=O)N(C)c1ccc(I)cc12 (centres undefined) | 91.3% (active) | 93.2% (active) | 92.1% (active) | 90.5% (active) | 91.5% (active) | 91.2% (active) |
| Nc1nc(N)nc(N2CCCCC2)n1 | -23.3% | -5.75% | -16.4% | -41.2% | -4.25% | -19.9% |
| CC1=CC(=Nc2ccc(N(C)C)cc2)C=C(C)C1=O | -14.5% | -21.1% | -5.1% | -38.1% | 20.2% | -12.4% |
| c1ccc2[nH]c(Cc3nc4ccccc4[nH]3)nc2c1 | 48% | -14.4% | 50.4% | 7.65% | 35% | 10.2% |
| COc1ccc2c(Cl)cc(NC(=O)Nc3c(C)cccc3C)nc2c1 | 5.8% | 1.15% | 13.9% | 6.65% | 21.1% | 7.2% |
| O=C1NC(=O)C(c2ccccc2)O1 (centres undefined) | -3.9% | -12.1% | 1.15% | 14.7% | 18.8% | 10.8% |
| O=C(OCC1CCCO1)c1ccc([N+](=O)[O-])cc1 (centres undefined) | 2.05% | 21.6% | 12.9% | 9.7% | 30.9% | 12.3% |
| CC(=O)CSc1ncnc2nc[nH]c12 | 0.1% | 2.8% | -0.5% | -5.5% | 5.85% | -5.3% |

| SMILES | growth inhibition [1] | growth inhibition [2] | growth inhibition [3] | growth inhibition [4] | growth inhibition [5] | growth inhibition [6] |
| --- | --- | --- | --- | --- | --- | --- |
| CCN(C(C)=O)c1ccc([N+](=O)[O-])cc1 | -11.9% | -1.65% | 2% | -41.8% |  | -13.7% |
| O=C(NC1CCCCC1)c1ccc(Cl)cc1 | 4.55% | -6.7% | -20.1% | 12.7% | -17.6% | -1.85% |
| O=C(CC(CC(=O)c1ccccc1)c1ccccn1)c1ccccc1 | -16.6% | -20.2% | -28.1% | -33% | 4.65% | -42.1% |
| CS(=O)(=O)c1ccc(/C=C\C(=O)O)cc1 | 19.6% | 7.1% | 9% | -8.4% | -3.7% | 19.2% |
| COc1ccc(/C=C\C(=O)/C=C/c2ccc(OC)cc2)cc1 | -11.9% | 7.05% | 1.5% | -14.4% | -3.35% | 0% |
| O=C1C=C[C@H](O)[C@@]2(CO)O[C@@H]12 | 5.85% | 0.85% | -14.5% | -6.1% | -13.7% | 11.7% |
| O=C(Oc1ccccc1Cl)c1ccc(Cl)cc1Cl | 2.2% | 33.4% | 24.9% | -49.4% | 43.2% | 48.3% |
| CC(=O)OC/C(C)=C\CC(C)COC(C)=O (centres undefined) | -9.25% | 3.35% | 14.4% | 2.4% | -18.6% | -0.75% |
| CCCCCCCCCCCCCC/C=C\C(CC(=O)O)C(=O)O (centres undefined) | 4.6% | -15.5% | 6.1% | -32.6% | -28.4% | -19.2% |
| CCCCNC(=O)c1ccc(OCC)cc1 | 12.2% | 20.4% | 33.3% | -16.4% | -8.85% | -0.1% |
| COC(C(=O)C(O)C(C)O)C1Cc2cc3cc(OC4CC(OC5CC(O)C(O)C(C)O5)C(O)C(C)O4)c(C)c(O)c3c(O)c2C(=O)C1OC1CC(OC2CC(O)C(OC3CC(C)(O)C(O)C(C)O3)C(C)O2)C(O)C(C)O1 (centres undefined) | -6.6% | -23.4% | -12.5% | 6.95% | -11.2% | 11.8% |
| OCCOc1ccc(-c2cc(-c3ccccn3)nc(-c3ccccn3)c2)cc1 | 57.6% | 46.3% | 43% | 44.5% | 46.7% | 77.4% (active) |
| Clc1ccc(-c2noc(/C=C\c3ccccc3)n2)cc1 | 12.7% | -20.1% | 4.8% | 12.1% | 8.7% | 7.45% |
| Cc1ccc(C(C)C)c(OCC(=O)O)c1 | 15.4% | 12% | 24.2% | 8.65% | -6.85% | 25.6% |
| Cc1cccc(-[n+]2noc(N)n2)c1 | 29.1% | 22.2% | 2.25% | -3.35% | 1.95% | 40.6% |
| CCC(/C=C\C(C)=O)CC | -28.3% | -25.2% | -27.6% | 5.35% | -10.6% | -12.8% |
| CC(=O)C1C(=O)C(=O)N(c2cccc([N+](=O)[O-])c2)C1=O (centres undefined) | -40% | -23.9% | -8.75% | -9.3% | -23.4% | -54.3% |
| O=Cc1c(O)c2ccccc2[nH]c1=O | -0.95% | 1.35% | -1.55% | 9.5% | 4.2% | 3.85% |
| Cc1[nH]nc(C(N)=O)c1[N+](=O)[O-] | -0.75% | 4.95% | 20.2% | -36.8% | -6.7% | 0.35% |
| Cc1ccc(/C=N/NC(N)=S)s1 | 24.9% | 1.9% | 49.1% | -41.5% | -12.8% | 48.5% |

Source: PubChem BioAssay (NCI)
